High-throughput results deposited in PubChem BioAssay by National Center for Advancing Translational Sciences (NCATS).
An excerpt weighted towards active compounds, which were near 7.5% of everything screened.
Luc counter: blocks Kinase-Glo luciferase, a counter-screen artifact. Potency, µM (doses to about 38.3 µM), actives largely listed as inhibitors. Kinase-Glo luciferase, ATP luminescence, 8 min. hit rate 0.28% among 200,000. Q27757. AID 1379; also: nearly all actives have a fitted effect of over 60% in size
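Kinase-Glo luciferase light output from ATP and luciferin was measured with 10 uM ATP, within the enzyme's linear range. Buffer: 50 mM imidazole pH 7.2, 50 mM KCl, 7 mM MgCl2, 0.01% Tween 20, 0.05% BSA; luminescence read after 8 min at ambient temperature.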
ELG1 genotoxic: genotoxicity induction in ELG1-luciferase HEK293T cells | HEK293T ELG1-luciferase reporter, luminescence, 16 h | Potency, µM (highest dose often 46 µM), most hits filed as activators | hit rate 1.3% among 330,000; also: nearly all actives have a fitted effect of over 60% in size
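ELG1-luciferase HEK293T cells, 2,000/well; compound pinned in; 16 hr, 37 °C, 5% CO2; ONE-Glo, 30 min RT; luminescence on CCD imager.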
NPC1 promoter act: activates the NPC1 promoter; Huh7 NPC1 promoter luciferase reporter, 24 h; Potency, µM (doses to about 9.22 µM), actives largely listed as activators; hit rate 2.4% among 320,000; AID 485313; also: nearly all actives have a fitted effect of over 60% in size
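Quantitative HTS used a cell-based reporter: Huh7 cells stably bearing the NPC1 promoter upstream of luciferase were treated with compounds for 24 h, and promoter activation was read as luminescence.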
SMN2 splice enh: SMN2 splice variant enhancement. HEK293 SMN2-luciferase splicing reporter, luminescence, 30-36 h. Potency, µM (highest dose often 46.1 µM), usual class: activators. hit rate 2.8% among 210,000; also: nearly all actives have a fitted effect of over 55% in size
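HEK293 cells carry an SMN2 […]–luciferase reporter in which exon 7 inclusion puts luciferase in frame. Cells were plated 10-12 h before compound addition, then incubated 30-36 h at 37C. ONE-Glo luminescence was read; sodium butyrate at 4.5 mM final served as control.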
FLuc modulator: inhibits or activates purified firefly luciferase, miR-21 counter-screen | AID 588342 | hit rate 6.9% among 360,000 | purified FLuc, Km substrates, luminescence inhibition | Potency, µM (doses to about 57.5 µM), actives largely listed as inhibitors; also: nearly all actives have a fitted effect of over 55% in size
Target sequence (P08659 whole entry, looked up): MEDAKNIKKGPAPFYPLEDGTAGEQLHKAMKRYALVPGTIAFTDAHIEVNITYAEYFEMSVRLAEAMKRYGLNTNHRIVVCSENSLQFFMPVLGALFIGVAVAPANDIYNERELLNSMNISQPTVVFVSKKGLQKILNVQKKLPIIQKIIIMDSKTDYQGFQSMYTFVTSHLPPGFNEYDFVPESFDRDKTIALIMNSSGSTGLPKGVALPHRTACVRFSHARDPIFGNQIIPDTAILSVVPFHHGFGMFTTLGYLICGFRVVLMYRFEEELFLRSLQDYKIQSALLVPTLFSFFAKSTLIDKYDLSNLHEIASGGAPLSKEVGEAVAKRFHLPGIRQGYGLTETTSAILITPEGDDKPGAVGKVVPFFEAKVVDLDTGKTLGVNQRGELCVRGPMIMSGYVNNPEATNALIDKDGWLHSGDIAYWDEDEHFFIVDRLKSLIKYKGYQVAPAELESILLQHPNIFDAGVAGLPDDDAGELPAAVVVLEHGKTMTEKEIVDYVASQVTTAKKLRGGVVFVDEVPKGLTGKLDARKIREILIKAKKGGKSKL
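Purified P. pyralis luciferase, 10 nM final, with Km-level 10 uM D-luciferin and 10 uM ATP in 50 mM Tris acetate pH 7.5, 10 mM Mg acetate, 0.01% Tween-20, 0.05% BSA; 6-point qHTS titration about 60 µM downward; luminescence read.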
Rab9 prom act: activators of Rab9 promoter | Potency, µM (doses to about 9.22 µM), actives largely listed as activators | Huh7 Rab9 promoter-luciferase reporter, luminescence, 24 h | hit rate 2.8% among 320,000 | AID 485297; also: nearly all actives have a fitted effect of over 60% in size
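Cell-based reporter: Huh7 stable for Rab9 promoter-driven luciferase, plated in reduced-serum medium with 10% FBS at 1500 cells/well, compound-treated 24 h at 37 °C, luminescence read after 10 min reagent.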
Hits are given with their value. Calls follow the shape of the dose curve; as a rule, active = well fitted curve in the direction sought with a large enough effect; inconclusive = small, poorly fitted or top-dose-only effect, or another doubt; inactive = no such curve, though single readings can be large; an effect the other way counts as inactive or inconclusive.

Results for COc1ccc(-c2csc(NC(=O)CN3C(=O)C4CCCCC4C3=O)n2)c(OC)c1 (stereo not drawn) ?
ELG1 genotoxic: inactive; NPC1 promoter act: inactive; FLuc modulator: inconclusive; Rab9 prom act: inactive

Results for O=C(O)c1ccc(NS(=O)(=O)c2cccc3cccnc23)cc1 ?
Luc counter: inactive; ELG1 genotoxic: inactive; NPC1 promoter act: inactive; SMN2 splice enh: inactive; FLuc modulator: inactive; Rab9 prom act: inactive

How did CSc1ccccc1OCc1cc(C(=O)N2CCN(C3CCCC3)C(=O)C2)no1 do in these assays?
ELG1 genotoxic: inconclusive; NPC1 promoter act: inconclusive; FLuc modulator: 17µM; Rab9 prom act: inconclusive

What do the screens show for `COCC(C)n1c(C)cc(C(=O)CSc2ccc(NC(C)=O)cc2)c1C` (stereo not drawn)?
Luc counter: inactive; ELG1 genotoxic: 7.94µM; NPC1 promoter act: inconclusive; SMN2 splice enh: inactive; FLuc modulator: inactive; Rab9 prom act: inconclusive

Results for COc1ccc(CNC(=O)c2ccc(-c3nc(CSc4ccc(C)cc4)c(C)o3)cc2)c(OC)c1 ?
FLuc modulator: inactive

How did C=CCC1(C#N)C(SC)=NC2=C(C(=O)CC(C)(C)C2)C1c1ccc(Br)cc1 (stereo not drawn) do in these assays?
Luc counter: inactive; ELG1 genotoxic: inactive; NPC1 promoter act: inactive; SMN2 splice enh: inactive; FLuc modulator: inactive; Rab9 prom act: inactive

How did Clc1ccccc1CSc1nnc(-c2ccncc2)o1 do in these assays?
Luc counter: inactive; ELG1 genotoxic: inactive; NPC1 promoter act: inconclusive; SMN2 splice enh: 10µM; FLuc modulator: 17µM; Rab9 prom act: inconclusive

What do the screens show for `COc1ccc(CCN(CC(=O)NCc2ccc(F)cc2)C(=O)c2snc(C(N)=O)c2N)cc1OC`?
ELG1 genotoxic: inactive; NPC1 promoter act: inactive; FLuc modulator: inactive; Rab9 prom act: inactive

Results for Cc1cccc(-n2cc(CNCCc3nc(C)cc(C)n3)c(-c3cccc(F)c3)n2)c1 ?
ELG1 genotoxic: inactive; NPC1 promoter act: inactive; FLuc modulator: 15µM; Rab9 prom act: inactive

What do the screens show for `COCCn1c(-c2ccc(OC)cc2)nc2ccccc21`?
Luc counter: inactive; ELG1 genotoxic: inactive; NPC1 promoter act: inactive; SMN2 splice enh: inactive; FLuc modulator: 19µM; Rab9 prom act: inactive

Results for CCOc1cc(C2NN=C(c3ccccc3)S2)ccc1OCc1ccc(F)cc1 (stereo not drawn) ?
Luc counter: inactive; ELG1 genotoxic: 8.2µM; NPC1 promoter act: inconclusive; SMN2 splice enh: 13µM; FLuc modulator: 6µM; Rab9 prom act: 3.2µM

How did C=CCNc1nc(-c2ccc(OC)cc2OC)cs1 do in these assays?
Luc counter: inactive; ELG1 genotoxic: inconclusive; NPC1 promoter act: 2.8µM; SMN2 splice enh: inconclusive; FLuc modulator: 12µM; Rab9 prom act: 3.2µM

How did CCOc1ccc(C(=O)NCCc2csc(-c3cccc(C)c3)n2)cc1 do in these assays?
FLuc modulator: 17µM

Results for CC(=O)Nc1ccc(NC(=O)c2ncoc2-c2ccco2)cc1 ?
FLuc modulator: 19µM

Results for OCCc1ccc(O)c(-n2nc3ccccc3n2)c1 ?
ELG1 genotoxic: inconclusive; NPC1 promoter act: inactive; FLuc modulator: 15.1µM; Rab9 prom act: inactive

What do the screens show for `O=C(Nc1ccccc1F)c1ccc(-c2cccc([N+](=O)[O-])c2)o1`?
ELG1 genotoxic: inconclusive; NPC1 promoter act: inconclusive; FLuc modulator: 13.5µM; Rab9 prom act: inconclusive

Results for COc1ccc(N=Nc2nc3cc(Br)c(Br)cc3n2C)c(OC)c1 ?
Luc counter: inactive; ELG1 genotoxic: inactive; NPC1 promoter act: inactive; SMN2 splice enh: inactive; FLuc modulator: 5.4µM; Rab9 prom act: inactive

How did CC(C)Cn1c(N)c(C(=O)COC(=O)c2cccn2C)c(=O)n(C)c1=O do in these assays?
ELG1 genotoxic: inactive

Results for COc1ccc(-c2nc3ccccc3c(=O)n2CCOc2cc(C)ccc2C)cc1 ?
Luc counter: inactive; ELG1 genotoxic: inactive; NPC1 promoter act: inactive; SMN2 splice enh: inactive; FLuc modulator: inactive; Rab9 prom act: inactive

How did Cc1oc(-c2ccc(C(=O)Nc3ccc(F)cc3F)cc2)nc1COc1ccccc1 do in these assays?
FLuc modulator: inactive

Results for Cc1ccc(C)c(CN2CCCN(Cc3ccccc3C)S2(=O)=O)c1 ?
FLuc modulator: inactive

How did CCc1ccc(-c2ccc(SCC(=O)Nc3nnc(C)s3)nn2)cc1 do in these assays?
Luc counter: inactive; ELG1 genotoxic: inconclusive; NPC1 promoter act: 2.2µM; SMN2 splice enh: 13µM; FLuc modulator: 0.3µM; Rab9 prom act: 1.3µM

How did O=C(OCc1ccc(Cl)c(Cl)c1)c1ccc[nH]1 do in these assays?
ELG1 genotoxic: inconclusive; NPC1 promoter act: inconclusive; FLuc modulator: 23.9µM; Rab9 prom act: inconclusive

What do the screens show for `S=C(Nc1ccccc1)N1N=CCC1c1ccccc1` (stereo not drawn)?
Luc counter: inactive; ELG1 genotoxic: inconclusive; NPC1 promoter act: inactive; SMN2 splice enh: inactive; FLuc modulator: 16.9µM; Rab9 prom act: inactive

How did Cc1c(N=C2SCC(=O)N2/N=C/c2ccccc2)c(=O)n(-c2ccccc2)n1C do in these assays?
Luc counter: inactive; ELG1 genotoxic: inactive; NPC1 promoter act: inactive; SMN2 splice enh: inactive; FLuc modulator: inactive; Rab9 prom act: inactive

How did CC(=O)NCCc1cc2ccc(C)c(C)c2[nH]c1=O do in these assays?
Luc counter: inactive; ELG1 genotoxic: inactive; NPC1 promoter act: inactive; SMN2 splice enh: inconclusive; FLuc modulator: inactive; Rab9 prom act: inactive

Results for CC(C)c1ccc(-c2nnn(CCC(=O)O)n2)cc1 ?
Luc counter: inactive; ELG1 genotoxic: inactive; NPC1 promoter act: inactive; SMN2 splice enh: inactive; FLuc modulator: 9.53µM; Rab9 prom act: inactive

What do the screens show for `COc1ccccc1NS(=O)(=O)c1cccc(C(=O)N(C)Cc2cccs2)c1`?
ELG1 genotoxic: inactive; NPC1 promoter act: inactive; FLuc modulator: inactive; Rab9 prom act: inactive

What do the screens show for `CC1(C(=O)Nc2c(F)c(F)c(F)c(F)c2F)CC1(Br)Br` (stereo not drawn)?
ELG1 genotoxic: inactive; NPC1 promoter act: inactive; FLuc modulator: inactive; Rab9 prom act: inactive

Results for CCC1(c2ccccc2)NC(=O)N(CC(=O)NC2(C#N)CCCCC2)C1=O (stereo not drawn) ?
ELG1 genotoxic: inactive; NPC1 promoter act: inactive; FLuc modulator: inactive; Rab9 prom act: inactive

What do the screens show for `CN(CCN1CCOCC1)C(=O)c1cc(COc2ccc(F)c(F)c2)on1`?
ELG1 genotoxic: inconclusive; NPC1 promoter act: inactive; FLuc modulator: inconclusive; Rab9 prom act: inactive

Results for O=c1c(Cl)c(N2CCOCC2)cnn1-c1nc2ccccc2[nH]1 ?
Luc counter: inactive; ELG1 genotoxic: inconclusive; NPC1 promoter act: 2.5µM; SMN2 splice enh: 11µM; FLuc modulator: 11µM; Rab9 prom act: 1.6µM
